Assay outcomes as filed in PubChem.
IDE exosite FP = displaces the probe from the exo-site of human IDE | P14735 | purified IDE, FL-6b probe fluorescence polarization; stronger effect = lower value | z-score at 20 µM | 17,000 compounds, 6.3% hits | AID 1259349;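 active = z-score of -3 or lower, meaning strong loss of probe binding signal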;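 note: His-tagged human IDE residues 42-1019 made in E. coli with 30 nM FL-6b probe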
Target sequence (P14735 42-1019 limits assumed): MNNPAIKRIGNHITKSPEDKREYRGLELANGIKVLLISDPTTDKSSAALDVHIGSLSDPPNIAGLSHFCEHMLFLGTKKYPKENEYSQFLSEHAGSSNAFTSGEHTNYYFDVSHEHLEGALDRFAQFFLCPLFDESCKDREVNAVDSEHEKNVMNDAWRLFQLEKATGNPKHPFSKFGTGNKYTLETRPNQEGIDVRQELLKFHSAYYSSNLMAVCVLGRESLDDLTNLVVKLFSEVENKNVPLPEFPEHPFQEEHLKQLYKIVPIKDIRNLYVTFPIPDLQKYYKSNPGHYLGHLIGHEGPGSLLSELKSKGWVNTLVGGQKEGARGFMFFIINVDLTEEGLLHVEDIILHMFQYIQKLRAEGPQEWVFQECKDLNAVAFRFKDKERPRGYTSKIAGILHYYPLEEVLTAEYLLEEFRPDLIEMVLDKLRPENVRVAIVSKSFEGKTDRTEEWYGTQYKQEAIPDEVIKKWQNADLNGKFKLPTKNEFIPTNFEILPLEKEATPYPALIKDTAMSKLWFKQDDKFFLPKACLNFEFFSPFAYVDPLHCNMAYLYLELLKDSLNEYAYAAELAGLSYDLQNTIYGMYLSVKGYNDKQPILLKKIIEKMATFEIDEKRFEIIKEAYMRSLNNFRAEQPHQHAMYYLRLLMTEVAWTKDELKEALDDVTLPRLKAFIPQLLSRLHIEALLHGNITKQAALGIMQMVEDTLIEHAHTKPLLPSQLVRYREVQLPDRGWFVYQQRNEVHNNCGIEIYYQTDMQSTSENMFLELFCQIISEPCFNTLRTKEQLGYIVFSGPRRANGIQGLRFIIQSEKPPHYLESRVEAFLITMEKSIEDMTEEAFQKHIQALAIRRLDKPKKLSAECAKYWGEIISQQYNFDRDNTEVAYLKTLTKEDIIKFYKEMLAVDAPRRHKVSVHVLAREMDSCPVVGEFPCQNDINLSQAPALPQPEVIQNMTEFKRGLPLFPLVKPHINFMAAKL
* marks the source's active call; other numbers are inactive results. The sample as a whole holds a higher share of hits than the screen did.

SMILES | IDE exosite FP
COCCN(C[C@H]1[C@H](c2ccccc2)[C@@H](CO)N1C(=O)C1CCC1)C(C)=O | 3.4
COCC#Cc1ccc([C@@H]2[C@H]3CN(C(=O)c4cccnc4)CC(=O)N3[C@H]2CO)cc1 | 0.91
O=C(Cc1ccccn1)N1CC(=O)N2[C@H](CO)[C@@H](c3ccc(C#CC4CC4)cc3)[C@H]2C1 | 3.5
C/C=C/c1ccc([C@H]2[C@H](CO)N3C(=O)CN(Cc4ccc(C)cc4)C[C@@H]23)cc1 | -5*
CN(C)CC(=O)N1[C@@H](C#N)[C@H](c2ccc(C#CC3CCCCC3)cc2)[C@@H]1CO | -0.47
CCS(=O)(=O)N1CCCCN2[C@H](CO)[C@@H](c3ccc(-c4ccc(C(=O)N(C)C)cc4)cc3)[C@@H]2C1 | -0.38
O=C(C[C@H]1CC[C@@H]2[C@H](COC[C@@H](O)CN2Cc2nccs2)O1)NCc1ccccc1Cl | 0.51
COc1ccccc1CN1[C@@H]2c3ccc(C4=CCCC4)c(=O)n3C[C@H]1[C@H](CO)[C@H]2C(=O)N(C)C | -0.7
COc1ccc(C[C@@H]2CCn3nncc3COC[C@H](CC(C)C)NC2=O)cc1 | 0.22
CN(C)CC#Cc1ccc([C@H]2[C@H]3CN(C(=O)CN(C)C)CCCCN3[C@H]2CO)cc1 | 4.6
CC(=O)N1[C@@H](CO)[C@@H](c2ccccc2)C12CN(S(=O)(=O)c1ccccc1)C2 | 1.1
CN1CCCCN2[C@H](CO)[C@H](c3ccc(Br)cc3)[C@@H]2C1 | 1.1
COCC(=O)N1CCCCN2[C@H](CO)[C@@H](c3ccc(-c4ccc(OC)cc4)cc3)[C@H]2C1 | -1.3
O=C1CN(Cc2ccccc2)C[C@@H]2[C@@H](c3ccc(-c4ccccc4F)cc3)[C@@H](CO)N12 | -4.7*
CCNC[C@H]1[C@@H](c2ccccc2)[C@@H](CO)N1C(=O)Cc1ccccn1 | 1.4
CC(=O)N1CC(=O)N2[C@H](CO)[C@@H](c3ccc(-c4ccccc4)cc3)[C@@H]2C1 | 0.11
CCS(=O)(=O)Nc1ccc2c(c1)C(=O)N(C)[C@@H]1CC[C@H](CC(=O)NC3CCCCC3)O[C@@H]1CO2 | 0.12
CCC(=O)N1[C@@H](CO)[C@@H](c2ccc(-c3cccc(F)c3)cc2)[C@@H]1CN(C)C(C)=O | 0.53
COc1cccc(C#Cc2ccc([C@@H]3[C@H](CO)N4C(=O)CN(C(=O)C5CC5)C[C@@H]34)cc2)c1 | -6.3*
CCCC#Cc1ccc([C@H]2[C@@H](CO)N3C(=O)CN(C(=O)NCCC)C[C@@H]23)cc1 | 3.6
Cc1ccc(-c2ccc([C@H]3[C@@H](CO)N4CCCCN(C(=O)Nc5ccccc5)C[C@@H]34)cc2)cc1 | 0.98
CCCC#Cc1ccc([C@@H]2[C@H](CO)N3CCCCN(C(=O)NC4CCCC4)C[C@@H]23)cc1 | -5.2*
C/C=C/c1ccc([C@H]2[C@@H](CO)N(S(C)(=O)=O)[C@H]2CN(CC)C(C)=O)cc1 | -0.59
COc1cc(CN2CC3(CCN(S(=O)(=O)c4cn(C)cn4)CC3)c3c(n(C)c4cc(OC)ccc34)[C@@H]2CO)cc(OC)c1 | 0.0077
CCC(=O)N1CC(=O)N2[C@@H](CO)[C@H](c3ccc(C#Cc4cccc(OC)c4)cc3)[C@@H]2C1 | -9.1*
SMILES | IDE exosite FP
CCCNC(=O)N1CC(=O)N2[C@H](C1)[C@@H](c1ccc(C#Cc3cccc(F)c3)cc1)[C@@H]2CO | -3
COc1ccc(S(=O)(=O)N2CC3(CN(C(=O)CN(C)C)[C@H](CO)c4c3c3ccc(OC)cc3n4C)C2)cc1 | 1.5
COc1ccccc1-c1ccc([C@@H]2[C@H](CO)N3CCCCN(C(=O)c4cccnc4)C[C@@H]23)cc1 | -4.1*
O=C(Nc1cccc(F)c1)N1CC(=O)N2[C@H](CO)[C@H](c3ccc(C#Cc4cccnc4)cc3)[C@H]2C1 | 4.2
COc1ccccc1-c1ccc(C2[C@H]3CNC[C@@H]2N3S(=O)(=O)c2ccccc2C)cc1 (some centres not stated) | 4.7
COc1ccccc1C#Cc1ccc([C@H]2[C@H](C#N)N(C(=O)C3CCCCC3)[C@H]2CO)cc1 | -6.3*
Cc1ccc(-c2ccc([C@@H]3[C@@H](CO)N4C(=O)CN(C(=O)Nc5cccc(F)c5)C[C@@H]34)cc2)cc1 | 2.8
CCCC#Cc1ccc([C@H]2[C@@H](CO)N3CCCCN(C(=O)NC4CCCC4)C[C@H]23)cc1 | -3.2*
C/C=C/c1cccc(-c2nc(C(=O)NCc3ccccn3)cc3c2[C@H](CCO)N([S@@](=O)C(C)(C)C)C3)c1 | 0.49
C[C@@H]1CCCCO[C@@H](CN(C)S(=O)(=O)c2cn(C)cn2)[C@@H](C)CN([C@@H](C)CO)C(=O)c2cc(NC(=O)Nc3cccc4ccccc34)ccc2O1 | -4.2*
O=C(Nc1ccccc1F)N[C@@H]1CC[C@@H](CCNC(=O)C2CC2)O[C@@H]1CO | 0.35
CCCC#Cc1ccc([C@H]2[C@H](CO)N3C(=O)CN(C(=O)Nc4cccc(F)c4)C[C@@H]23)cc1 | 1.5
COCC(=O)N1CCC2(CC1)CN(Cc1cc(F)ccc1F)[C@@H](CO)c1c2c2ccc(OC)cc2n1C | -0.72
CN1CCN(C(=O)C[C@@H]2C[C@H]3c4cc(NS(C)(=O)=O)ccc4O[C@H]3[C@H](CO)O2)CC1 | 0.78
C[C@@H]1CN([C@@H](C)CO)C(=O)c2cc(N(C)C)ccc2O[C@@H](C)CCCCO[C@@H]1CN(C)S(=O)(=O)c1cn(C)cn1 | 0.59
COc1ccccc1-c1ccc([C@H]2[C@H](C#N)N(C(=O)C3CC3)[C@H]2CO)cc1 | -10*
C/C=C/c1ccc([C@H]2[C@@H](CO)N(C(=O)C3CCC3)[C@@H]2CNC(=O)NC(C)C)cc1 | 3.6
Cc1ccccc1-c1ccc([C@H]2[C@H](CO)N3CCCCN(C(=O)Nc4ccccc4)C[C@@H]23)cc1 | -3.9*
COc1cccc(-c2ccc([C@@H]3[C@H](CO)N4CCCCN(C(=O)NC(C)C)C[C@@H]34)cc2)c1 | -6.5*
COc1cccc(S(=O)(=O)Nc2ccc3c(c2)C(=O)N(C)[C@H]2CC[C@@H](CC(=O)NCC4CCCCC4)O[C@H]2CO3)c1 | -1.7
COc1cccc(S(=O)(=O)N2CCCCN3[C@H](CO)[C@H](c4ccc(-c5cccnc5)cc4)[C@H]3C2)c1 | 1.1
COCC(=O)N1[C@H](CO)[C@@H](c2ccccc2)C12CN(C(=O)c1ccccc1)C2 | 1.5
COc1cccc(-c2ccc([C@H]3[C@H]4CN(S(=O)(=O)c5cn(C)cn5)CCCCN4[C@H]3CO)cc2)c1 | -0.71
COc1ccccc1-c1ccc(C2[C@@H]3CN(S(=O)(=O)c4ccc(C)cc4)C[C@H]2N3)cc1 (some centres not stated) | -1.2
N#Cc1cccc(-c2ccc3c(c2)[C@H]2[C@H](CCN2S(=O)(=O)c2ccc(F)cc2)[C@H](CO)N3)c1 | -0.027
SMILES | IDE exosite FP
COc1ccc(-c2ccc([C@@H]3[C@H]4CN(C(=O)c5cccnc5)CC(=O)N4[C@H]3CO)cc2)cc1 | 1.7
CCCNC(=O)N1CC(=O)N2[C@H](CO)[C@H](c3ccc(C#Cc4cccc(OC)c4)cc3)[C@@H]2C1 | -2
CN(C)C(=O)c1cccc(-c2ccc([C@H]3[C@@H](C#N)N(C(=O)C4CCC4)[C@H]3CO)cc2)c1 | 3.9
O=C(Cc1ccccc1)N1CC(=O)N2[C@@H](CO)[C@H](c3ccc(C#CCc4ccccc4)cc3)[C@@H]2C1 | -1.3
N#C[C@@H]1[C@@H](c2ccc(-c3ccncc3)cc2)[C@@H](CO)N1C(=O)C1CCCC1 | 1.3
C/C=C/c1ccc([C@H]2[C@@H](C#N)N(C(=O)Cc3ccccn3)[C@H]2CO)cc1 | -2
COCC(=O)N1CCCCN2[C@H](CO)[C@H](c3ccc(C#Cc4cccnc4)cc3)[C@H]2C1 | 2.6
O=C(Nc1ccccc1F)N1CC(=O)N2[C@@H](CO)[C@@H](c3ccc(-c4ccc(F)cc4)cc3)[C@@H]2C1 | 2.5
